BAZ2B inh: BAZ2B (human) inhibition. Q9UIF8. AlphaScreen BAZ2B-H3K14Ac peptide displacement. Potency, µM (titrated, usually from 114 µM), without a hit: at the top dose activity change, negative = inhibition, actives largely listed as inhibitors. 4.4% of 360,000 active. AID 504333; also: potency is read from the fitted curve at half-maximal effect; % is scaled to controls: 0 for no effect and ±100 for the full control effect; nearly all actives have a fitted effect of over 60% in size
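In this displacement format the biotinylated H3(5-23) peptide acetylated at Lys14 serves as ligand at 50 nM, with BAZ2B at 50 nM in PBS pH 7.4 containing 0.01% Tween-20. Donor and acceptor beads are 10 ug/mL final.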
PI5P4Ka inh: inhibitors of human PI5P4K alpha | P48426 | PI5P4Kalpha enzyme, ADP-Glo luminescence, 60 min; hits give low values | max response, % | 1.2% of 330,000 active; active = max response of -50% or lower; inconclusive = between -30% and -50%; inactive = -30% or higher; also: value at the top dose of about 77 µM; % is scaled to controls: 0 for no effect and ±100 for the full control effect
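Luminescence from ADP-Glo served as readout of PI5P4Kalpha activity in a qHTS format. Reaction: enzyme, substrate, compound, ATP at 5 microM final, 60 min at RT.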
JMJD2A Tudor inh: blocks the human JMJD2A Tudor domain | O75164 | AlphaScreen JMJD2A-Tudor / H3K4me3 peptide binding | Potency, µM (titrated, usually from 114 µM), inactives show at the top dose activity change, negative = inhibition, hits mostly inhibitors | 4.4% of 390,000 active; also: potency is read from the fitted curve at half-maximal effect; % is scaled to controls: 0 for no effect and ±100 for the full control effect; nearly all actives have a fitted effect of over 50% in size
HP1b chromo inh: inhibitors of HP1-beta chromodomain binding to methylated histone tails | Potency, µM (series often up to 114 µM), inactives show top-dose activity change, negative = inhibition, hits mostly inhibitors | 0.56% of 390,000 active | AlphaScreen HP1-beta / biotin-H3K9me3 peptide binding | AID 540317 | P83916; also: potency is read from the fitted curve at half-maximal effect; nearly all actives have a fitted effect of over 70% in size
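Compound inhibition of the preformed complex between 50 nM HP1-beta and 50 nM biotinylated H3K9me3 peptide was read by AlphaScreen. Buffer was PBS pH 7.4 with 0.01% Tween-20. Incubations ran 30 min at room temperature, with 10 ug/mL donor/acceptor beads.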
L3MBTL1 block: blocks human L3MBTL1; Q9Y468; AlphaScreen L3MBTL1–H3K9me1 peptide binding; Potency, µM (highest dose often 57.1 µM), without a hit: at the top dose activity, negative = inhibition, most hits filed as inhibitors; 0.66% of 230,000 active; also: potency is read from the fitted curve at half-maximal effect; % is scaled to controls: 0 for no effect and ±100 for the full control effect; nearly all actives have a fitted effect of over 60% in size
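AlphaScreen assay: L3MBTL1 (50 nM final) was preincubated 30 min at room temperature with biotinylated H3(1-15)K9me1 peptide (75 nM final), then 30 min with library compounds; streptavidin donor and nickel chelate acceptor beads (10 ug/mL final) added, 30 min dark.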
KDM4E inh: blocks human JMJD2E demethylase activity; Potency, µM (highest dose often 57.1 µM), inactives show at the highest dose activity change, negative = inhibition, usual class: inhibitors; JMJD2E catalytic domain, FDH-coupled NADH fluorescence (FDH is formaldehyde dehydrogenase); B2RXH2; 1.6% of 230,000 active; active = well fitted inhibition curve with a large enough effect, not every such curve was filed as active; inconclusive = small, poorly fitted or top-dose-only effect, or another doubt; inactive = no such curve, though single readings can be large or run the other way;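 also: potency is read from the fitted curve at half-maximal effect; 0% = wells with enzyme and -100% = buffer wells without enzyme; nearly all actives have a fitted effect of over 50% in size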
* marks the source's active call; other numbers are inactive results; [ ] = remark or other dose. Only some compounds are listed: those with a hit (about 5.7% of all), similar ones and a draw of the others. Unless noted, calls follow the shape of the dose curve; as a rule, active = well fitted inhibition curve with a large enough effect; inconclusive = small, poorly fitted or top-dose-only effect; inactive = no such curve, though single readings can be large or run the other way.

`CCc1ccccc1NCC(=O)Nc1ccccc1C(=O)OC` gave BAZ2B inh 2%, PI5P4Ka inh 2, JMJD2A Tudor inh 1%, HP1b chromo inh 33%, L3MBTL1 block 5% and KDM4E inh 6%.
`CCOC(=O)c1c(-c2ccc(OC)c(OC)c2)csc1NC(=O)c1ccc(F)cc1` gave BAZ2B inh 0%, JMJD2A Tudor inh 15% and HP1b chromo inh 59%.
`CN1CCc2cc(Cl)c(O)cc2C(c2ccccc2)C1` (configuration not stated) gave KDM4E inh 4%.
Cc1ccccc1CN1C(=O)c2ccccc2Sc2ccc(C(=O)NC3CCCC3)cc21 was read as BAZ2B inh 0%, JMJD2A Tudor inh -25% and HP1b chromo inh 15%.
Cc1ccc(Cl)cc1N1CCN(CCCNC(=O)C2COc3ccccc3C2)CC1 (configuration not stated) was read as BAZ2B inh -18%, JMJD2A Tudor inh -27% and HP1b chromo inh 26%[57 µM].
Screening COc1cc(/C=C/c2sc3ccccc3[n+]2CCCS(=O)(=O)[O-])ccc1O returned BAZ2B inh 45µM*, PI5P4Ka inh -26, JMJD2A Tudor inh -33%, HP1b chromo inh 32µM*, L3MBTL1 block 28µM* and KDM4E inh -4%.
Cn1cccc1C(=S)N=P(C1CCCCC1)(N1CCOCC1)N1CCOCC1 was read as BAZ2B inh -28%, JMJD2A Tudor inh 35µM*, HP1b chromo inh inconclusive, L3MBTL1 block 3% and KDM4E inh -6%.
NC(=O)CN(C/C=C/c1ccccc1)C/C=C/c1ccccc1 was read as BAZ2B inh inconclusive, PI5P4Ka inh 2, JMJD2A Tudor inh 20µM*, HP1b chromo inh inconclusive and L3MBTL1 block -4%.
`COc1ccc(SCC(CC(C)C)N2CCN(C)CCC2=O)cc1` (configuration not stated) gave JMJD2A Tudor inh -20% and HP1b chromo inh 8%.
Screening CCOC(=O)C1CCCN(C(=O)COc2ccccc2O)C1 (configuration not stated) returned BAZ2B inh 10%, PI5P4Ka inh -1, JMJD2A Tudor inh 12%, HP1b chromo inh 34% and KDM4E inh 3%.
OCC1OC(Oc2c(Br)cc(Br)cc2Br)C(O)C(O)C1O (configuration not stated) was read as PI5P4Ka inh 2, JMJD2A Tudor inh -12% and HP1b chromo inh 6%[57 µM].
For Cc1ccc(C)c(N2CCN(S(=O)(=O)c3cc(C(=O)Nc4ccccc4C(F)(F)F)ccc3F)CC2)c1 the results were BAZ2B inh 0%, JMJD2A Tudor inh -24% and HP1b chromo inh 3%.
`COc1ccc2oc(=O)cc(CN3CCN(C(=O)c4ccccc4)CC3)c2c1` gave BAZ2B inh -4%, JMJD2A Tudor inh -4% and HP1b chromo inh 15%.
Screening Cc1ccccc1C(=O)NNC1=NCCC1 returned BAZ2B inh inconclusive, JMJD2A Tudor inh 1.6µM*, HP1b chromo inh -13% and KDM4E inh -2%.
Screening Cc1c(NS(=O)(=O)c2ccccc2)cc(Cl)c(O)c1C returned BAZ2B inh -9%, PI5P4Ka inh -16, JMJD2A Tudor inh 89µM*, HP1b chromo inh inconclusive, L3MBTL1 block -4% and KDM4E inh -3%.
Screening CC1CCCN(CCCNC(=O)c2cc(Sc3ccc(F)cc3)nc3ccccc23)C1 (configuration not stated) returned BAZ2B inh -5%, JMJD2A Tudor inh -19% and HP1b chromo inh 11%.
`O=C(c1ccc(CNS(=O)(=O)c2ccc(Br)cc2)cc1)N1CCCC1` gave BAZ2B inh 11%, PI5P4Ka inh -3, JMJD2A Tudor inh -10%, HP1b chromo inh 24% and KDM4E inh -1%.
Screening Cc1cc2nc3s/c(=C/c4ccc(-c5ccccc5C(=O)O)o4)c(=O)n3c2cc1C returned BAZ2B inh 50µM*, PI5P4Ka inh -86*, JMJD2A Tudor inh 32µM* and HP1b chromo inh inconclusive.
Screening O=[N+]([O-])c1ccccc1N=Nc1ccc(O)cc1 returned PI5P4Ka inh 5, JMJD2A Tudor inh 50µM* and HP1b chromo inh inconclusive.
O=C(c1cc(-c2ccco2)nn1-c1cccc(Cl)c1)N1CCCCC1 was read as BAZ2B inh inconclusive, PI5P4Ka inh -82*, JMJD2A Tudor inh 25µM*, HP1b chromo inh inconclusive, L3MBTL1 block -26% and KDM4E inh inconclusive.
For COc1ccc(C2C(C(=O)c3sc(C)nc3C)=C(O)C(=O)N2CCN2CCOCC2)cc1 (configuration not stated) the results were BAZ2B inh 17%, PI5P4Ka inh 9, JMJD2A Tudor inh 50µM*, HP1b chromo inh 20%, L3MBTL1 block -24% and KDM4E inh -5%.
COc1cc(/C=C(\C#N)c2[nH]nc(N)c2C#N)cc(OC)c1O was read as BAZ2B inh 6%, PI5P4Ka inh -64*, JMJD2A Tudor inh -11%, HP1b chromo inh inconclusive and KDM4E inh -1%.
Screening CS(=O)(=O)c1ccc(Cl)c(NC(=O)Cc2ccccc2F)c1 returned BAZ2B inh -3%, PI5P4Ka inh 4, JMJD2A Tudor inh 22µM*, HP1b chromo inh -20%, L3MBTL1 block -2% and KDM4E inh -3%.
O=C(O)CCCC(=O)Nc1nc2n(n1)C(c1ccc(F)cc1)CC(c1ccc(Cl)cc1)N2 (configuration not stated) was read as BAZ2B inh 50µM*, JMJD2A Tudor inh inconclusive, HP1b chromo inh 37% and KDM4E inh inconclusive.
`O=C(C[n+]1cc(-c2ccc(Cl)cc2)n2c1CCCCC2)c1ccccc1` gave BAZ2B inh -4%, PI5P4Ka inh 6, JMJD2A Tudor inh -19%, HP1b chromo inh 46%, L3MBTL1 block 8% and KDM4E inh 3%.
For Cn1c(=O)c2c(n3ncnc13)NC(=O)CC2c1cccc(F)c1 (configuration not stated) the results were BAZ2B inh -21%, JMJD2A Tudor inh -14% and HP1b chromo inh 30%.
`CCc1nnc(NS(=O)(=O)c2ccc(NS(=O)(=O)c3ccccc3[N+](=O)[O-])cc2)s1` gave BAZ2B inh -7%, PI5P4Ka inh -19, JMJD2A Tudor inh -4% and HP1b chromo inh 20%.
`Clc1ccccc1C1CC(c2ccccc2)=Nc2ccccc2N1` (configuration not stated) gave BAZ2B inh inconclusive, PI5P4Ka inh 0, JMJD2A Tudor inh -4%, HP1b chromo inh 19%, L3MBTL1 block -25% and KDM4E inh -2%.
Screening CC(C)(C)SCCNS(=O)(=O)c1ccc(C#N)cc1 returned BAZ2B inh 0%, PI5P4Ka inh -5, JMJD2A Tudor inh -14%, HP1b chromo inh -2%, L3MBTL1 block 1% and KDM4E inh 3%.
Screening Cn1c(N)c(C(=O)COC(=O)COc2cc(Cl)c(Cl)cc2Cl)c(=O)n(C)c1=O returned PI5P4Ka inh 1, JMJD2A Tudor inh -6%, HP1b chromo inh 19%[57 µM] and L3MBTL1 block 1%.

High-throughput results (PubChem)
